Measured values from ChEMBL document CHEMBL1961873, “Compounds: GSK PKIS; Assays: Nanosyn kinase panel” (2012).
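Also: values are mean inhibition of TBK1, screened as part of the GSK published kinase inhibitor set.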

Each compound was assayed against T1, Serine/threonine-protein kinase TBK1 (Homo sapiens) (UniProt Q9UHD2). Details: at 1 µM.
T1 sequence (whole entry): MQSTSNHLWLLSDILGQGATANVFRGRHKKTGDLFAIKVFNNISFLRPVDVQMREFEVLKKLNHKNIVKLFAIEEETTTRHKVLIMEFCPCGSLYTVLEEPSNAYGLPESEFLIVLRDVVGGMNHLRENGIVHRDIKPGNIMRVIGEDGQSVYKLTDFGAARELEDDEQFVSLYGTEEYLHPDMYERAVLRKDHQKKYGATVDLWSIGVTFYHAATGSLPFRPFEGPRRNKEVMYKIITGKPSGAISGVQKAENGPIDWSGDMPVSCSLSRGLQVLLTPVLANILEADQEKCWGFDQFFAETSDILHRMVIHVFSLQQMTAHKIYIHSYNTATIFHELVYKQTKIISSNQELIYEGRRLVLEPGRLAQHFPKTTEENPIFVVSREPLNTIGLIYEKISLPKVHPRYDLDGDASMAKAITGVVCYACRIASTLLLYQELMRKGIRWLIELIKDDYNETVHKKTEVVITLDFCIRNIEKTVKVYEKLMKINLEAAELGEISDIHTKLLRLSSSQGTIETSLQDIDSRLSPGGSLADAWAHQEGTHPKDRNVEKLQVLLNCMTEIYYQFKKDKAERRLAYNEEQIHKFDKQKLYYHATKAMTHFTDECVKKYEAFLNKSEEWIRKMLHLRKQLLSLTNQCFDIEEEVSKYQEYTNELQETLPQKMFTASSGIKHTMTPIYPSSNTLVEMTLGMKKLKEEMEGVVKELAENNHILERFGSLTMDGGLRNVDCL
In the case of Clc1ccc(CNc2nccc(-c3cnn4ncccc34)n2)cc1, the inhibition is reported as 2.91%.
In the case of CN(c1ccc(NC(=O)Nc2c(Cl)cccc2Cl)cc1)c1ccnc(Nc2cccc(CS(C)(=O)=O)c2)n1, the inhibition is reported as 8.89%.
With Cc1ccc(NC(=O)c2ccoc2)cc1-c1ccc(C(=O)NCC2CC2)cc1 the inhibition was 0.72%.
FC(F)(F)c1cccc(Nc2nccc(-c3cnn4nc(-c5ccccc5)ccc34)n2)c1 was tested, and the inhibition was 4.35%.
CN(C)c1ccc2c(c1)/C(=C/Nc1ccc(S(N)(=O)=O)cc1)C(=O)N2 showed an inhibition of 49.7%.
Work on C/C(Nc1ccc(S(N)(=O)=O)cc1)=C1/C(=O)Nc2ccccc21 yielded an inhibition of 4.75%.
Work on COc1cc(N2CCN(C(C)C)CC2)ccc1Nc1nc(Nc2ccc(F)cc2C(=O)NC[C@@H](O)CO)c2cc[nH]c2n1 yielded an inhibition of 4.23%.
Nc1nccc(-c2c(-c3ccc(F)cc3)ncn2C2CCC(O)CC2)n1 (centres undefined) was tested, and the inhibition was 1.41%.
With N#Cc1ccc(Oc2nccc(-c3c(-c4ccc(F)cc4)ncn3C3CCNCC3)n2)cc1 the inhibition was 3.03%.
C[C@@H](Oc1cc(-n2cnc3ccc(OCC4CCN(C)CC4)cc32)sc1C(N)=O)c1ccccc1Cl was tested, and the inhibition was 6.08%.
For Fc1ccc(-c2c(-c3ccncc3)nc3n2CCS3)cc1, the inhibition was 2.15%.
Work on O=C(Nc1n[nH]c2cc(-c3cc(F)ccc3F)ccc12)C1CC1 yielded an inhibition of 5.44%.
Compound CCS(=O)(=O)c1ccc(OC)c(Nc2ncc(-c3ccccc3Cl)o2)c1 has an inhibition of 7.68%.
O=C(Nc1n[nH]c2nc(-c3ccco3)ccc12)C1CC1 was tested, and the inhibition was 2.8%.
For NS(=O)(=O)c1ccc(Nc2cc(-c3ccc(O)c(F)c3)n[nH]2)cc1, the inhibition was 7.59%.
O=C1Nc2ccccc2/C1=C/Nc1ccc(-n2cncn2)cc1 was tested, and the inhibition was 17.3%.
In the case of Fc1ccc(-c2ncn(C3CCNCC3)c2-c2ccnc(Oc3ccc(F)c(F)c3)n2)cc1, the inhibition is reported as 5.03%.
COc1cc(C)c(N(C)C(=O)CN(C)C)cc1Nc1nc(Nc2cccc(F)c2C(N)=O)c2cc[nH]c2n1 showed an inhibition of 3.23%.
In the case of COc1ccc(-c2ccc3c(NC(=O)C4CC4)n[nH]c3n2)cc1, the inhibition is reported as 0.62%.
Compound COc1cc(Nc2ncc3c(C)nc(-c4cccc(Oc5ccccc5)c4)n3n2)cc(OC)c1OC has an inhibition of 28.8%.
COc1cc(Nc2ncc3c(C)nc(-c4cccc(C(F)(F)F)c4)n3n2)cc(OC)c1OC gave an inhibition of 25.5%.
For c1ccc(-c2n[nH]cc2-c2ccnc(-c3ccc(OCCN4CCOCC4)cc3)c2)nc1, the inhibition was 1.95%.
For CCc1cccc(CC)c1/C=C/c1cncc(C(=O)NC)c1, the inhibition was 1.52%.
With NS(=O)(=O)c1ccc(N/N=C2\C(=O)Nc3ccc(-c4cnco4)cc32)cc1 the inhibition was 38.4%.
COc1cc2ncn(-c3cc(OCc4ccccc4C(F)(F)F)c(C(C)=O)s3)c2cc1OC was tested, and the inhibition was 2.12%.
COc1cccc(-n2cnc3c(N/N=C/c4ccncc4)ncnc32)c1 gave an inhibition of 2.56%.
For NS(=O)(=O)c1ccc(N/N=C2\C(=O)Nc3ccc(C(=O)NCCCn4ccnc4)cc32)cc1, the inhibition was 30.4%.
Fc1ccc(-c2ncn(C3CCNCC3)c2-c2ccnc(Oc3ccc4c(c3)OCO4)n2)cc1 gave an inhibition of 4.07%.
Work on COc1cc(Nc2ncc(-c3ccccc3)o2)cc(OC)c1OC yielded an inhibition of 13.7%.
Fc1ccc(-c2ncn(C3CCNCC3)c2-c2ccnc(Oc3ccc(Oc4ccccc4)cc3)n2)cc1 showed an inhibition of 2.57%.
O=C(Nc1ccc(Oc2ccc3[nH]c(NC(=O)c4ccccc4)nc3c2)cc1)Nc1cc(C(F)(F)F)ccc1F was tested, and the inhibition was 4.56%.
With Cc1ccc(C(=O)NC(C)C)cc1-c1ccc(C(=O)NCC2CC2)cc1 the inhibition was -1.07%.
With NC(=O)c1ccc(Oc2nccc(-c3c(-c4ccc(F)cc4)ncn3C3CCNCC3)n2)cc1 the inhibition was 4.3%.
NC(=O)Cc1ccccc1Oc1nccc(-c2c(-c3ccc(F)cc3)ncn2C2CCNCC2)n1 showed an inhibition of 4.55%.
